Rows were chosen to be rich in hits. Some 1% of all compounds tested hit in one or more screens of this group.
ugtP null kill – growth inhibition of S. aureus ugtP deletion strain. S. aureus RN4220 ugtP deletion, OD600 growth, 16 h. growth inhibition, % (no concentration beside the values). actives 0.54% (n = 330,000). AID 1259309; in the data active means growth inhibition above about 68%;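 further: plate controls were untreated wells for no effect and antibiotic for full effect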
PriA SSB inh – K. pneumoniae PriA-SSBct interaction inhibition | actives 0.6% (n = 430,000) | inhibition, % at 33 µM | AlphaScreen SSBct-PriA binding, biotinylated peptide; in the data active means inhibition mostly above about 37%, no sharp cut-off; inactive means mostly below about 20%;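 further: plate controls were negative control peptide for no effect and reference peptide for full effect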
Sa RN4220 lethal – S. aureus RN4220 growth inhibition | OD600, 16 h | inhibition, % (no concentration beside the values) | actives 0.33% (n = 330,000); in the data active means inhibition above about 85%;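 further: plate controls were untreated cells for no effect and reference antibiotic for full effect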
An asterisk follows results filed as active; . = no result shown; ! = repeats disagree.

SMILES | ugtP null kill | PriA SSB inh | Sa RN4220 lethal
COC(=O)c1ccc(S(=O)(=O)NCCn2ccnc2-c2ncccn2)cc1 | . | 96.0* | .
Cc1ccc(OC2CCN(C(=O)Cc3cn(C)c4ccccc34)CC2)nn1 | . | -7.0 | .
CN(C)CCN=Cc1c(O)n(CCC2=CCCCC2)c(=O)[nH]c1=O | -1.3 | 1.4 | 3.1
Cc1cccc2[nH]c(SC(C)c3ccccc3)nc12 (stereo not drawn) | . | -22.0 | .
Cc1c(Cl)ccc2sc(N(Cc3ccco3)C(=O)c3cccc(F)c3)nc12 | . | -10.0 | .
O=C(Cc1cc(=O)[nH]c(SCc2cccc(Cl)c2)n1)NC1CCCC1 | . | -8.0 | .
CC(=O)C1=C(c2ccc(Br)cc2)C(=O)c2ccccc2C1=O | 96.7* | -5.7 | 97.2*
CCOc1ccc(CNC(=O)c2cnc(OC)nc2)cc1 | . | -6.0 | .
COc1ccc(CCNC(=O)CSc2nnc(-c3ccc(Cl)s3)o2)cc1OC | . | 1.0 | .
O=C(COC(=O)c1ccc(O)cc1)Nc1nnc(-c2ccccc2)o1 | . | 59.2* | .
COc1cccc(-c2cn3c(C(=O)N4CCN(c5ccccc5OC)CC4)csc3n2)c1 | . | 20.0 | .
COc1cc2nc(C3CCC3)nc(N3CCN(c4ccccn4)CC3)c2cc1OC | . | 16.4 | .
CCN(CC)CCN(C(=O)c1ccc(S(=O)(=O)N(C)C2CCCCC2)cc1)c1nc2c(C)cccc2s1 | 8.6 | 24.7 | -0.4
O=c1[nH]cc(-c2ccc(Br)cc2)n1Cc1ccccc1 | 9.9 | 77.5* | -0.8
COC(=O)c1ccc(Sc2ccc(C)cc2)c(N)c1 | 1.6 | -58.2 | 4.2
CSc1ccc(-c2nnc(NC(=O)c3ccccc3)o2)cc1 | . | -3.0 | .
CCc1cc(C)cc(OCCNC(=O)c2ncn[nH]2)c1 | -0.7 | -1.1 | 1.8
CCCC(=O)Nc1cc(=O)n(C)c(=O)n1C | 4.0 | -20.3 | 0.6
Cc1ccc(S(=O)(=O)N2C3C=CCC2CC3)s1 (stereo not drawn) | . | 15.0 | .
O=S1(=O)C=C(Sc2nnc(-c3ccccc3)o2)c2ccccc21 | 90.7* | -19.1 | 92.6*
Cc1ccc2[nH]c3c(N4CCN(Cc5ccccc5)CC4)ncnc3c2c1 | 64.4 | 21.9 | 7.1
Cc1cc2cccnc2c2ncccc12 | . | 163.0* | .
CCOC(=O)c1c(C)[nH]c(C(=O)NC2CCSc3ccccc32)c1C (stereo not drawn) | . | 25.4 | .
c1ccc(-c2nnc(-c3ccccn3)nc2-c2ccccc2)cc1 | . | 54.3 | .
O=C(Nc1cccc([N+](=O)[O-])c1)c1ccc2ccccc2c1O | 86.2* | -6.1 | 86.1*
SMILES | ugtP null kill | PriA SSB inh | Sa RN4220 lethal
CC(C)Nc1nc(-c2ccccc2)nnc1-c1ccccc1 | 2.2 | -3.6 | 2.3
COc1cc(C(=O)N2CCC3(CC2)NCCc2[nH]cnc23)cc(OC)c1OC | -4.7 | -2.9 | 1.0
CC1(C)Cc2ccccc2C(C(=NO)C(N)=O)=N1 | -4.2 | 8.2 | -2.7
COc1ccc2ccccc2c1C1C=C(c2ccccc2)NC(=S)N1 (stereo not drawn) | . | 36.0* | .
O=c1c2ccccc2nc2c3ccccc3c(NCCN3CCOCC3)nn12 | 12.3 | . | 4.8
CCCCCCCCCCn1ccc(=N)cc1 | 100.8* | -10.6 | 100.1*
Cc1ccc(C)c(S(=O)(=O)NCCc2nc(C3CC3)cc(C(F)(F)F)n2)c1 | . | -5.0 | .
O=C(Nc1ccc([N+](=O)[O-])cc1)Nc1nc(-c2ccc(Cl)s2)cs1 | 97.4* | -3.5 | 97.1*
COc1ccc(S(=O)(=O)C2CN(S(=O)(=O)c3ccccc3C(F)(F)F)C2)cc1 | . | 1.0 | .
O=C(Nc1ccc(OC(F)(F)F)cc1)Nc1cccc([N+](=O)[O-])c1 | 99.7* | -8.2 | 100.0*
CC(C)CCN1C(=O)C(C)(C)COc2ccc(NS(=O)(=O)C(C)C)cc21 | . | -7.0 | .
Cc1ccc(-n2ccnc2N2CCN(C(=O)c3ccc(C)c(C)c3)CC2)cc1 | . | 36.0* | .
CCOc1ccc(N2C[C@@H](CNC(=O)NCc3cccs3)CC2=O)cc1 | . | -7.0 | .
Nc1nc(-c2ccccn2)nc(N)c1Cc1ccc(Cl)cc1Cl | 3.3 | 53.9* | 1.0
COc1ccccc1CCNC(C)CCc1ccc(O)cc1 (stereo not drawn) | 3.3 | -2.6 | 2.1
CN(C)c1ccnc(CNC(=O)C2CCN(S(C)(=O)=O)CC2)n1 | . | 10.0 | .
Cc1cc(C(=O)Nc2cccc(-c3nc4ccccc4o3)c2)on1 | . | -6.0 | .
COc1ccc(CCNC(=O)N(CCc2cccs2)Cc2ccco2)cc1 | . | -3.0 | .
Cc1cccc2sc(N(CCCN(C)C)C(=O)c3nc4ccccc4s3)nc12 | -5.2 | 51.0* | 4.7
CC1CCN(S(=O)(=O)c2ccc(C(=O)Nc3nc4ccc(Cl)cc4s3)cc2)CC1 | . | 0.0 | .
O=C1Nc2ccccc2Nc2c1cc([N+](=O)[O-])cc2[N+](=O)[O-] | . | 21.0 | .
CCOC(=O)c1c(NC(=O)c2ccno2)sc2c1CCCC2 | . | -2.0 | .
Cc1sc2ncc(C(=O)Nc3nc(-c4ccccn4)cs3)c(=O)n2c1C | . | 34.8 | .
O=C(NN=Cc1cc([N+](=O)[O-])ccc1O)C1CC1 | 79.9 | 0.7 | 89.5*
COc1ccc(Br)cc1C1NC(=O)NC(C)=C1C(=O)N(C)C (stereo not drawn) | -5.7 | -5.2 | 2.7
SMILES | ugtP null kill | PriA SSB inh | Sa RN4220 lethal
CCCN1CCCc2cc(CCNS(=O)(=O)c3cccc(F)c3)ccc21 | . | 65.0* | .
Clc1ccc(OCCCNCc2ccccc2)c2ccccc12 | 95.2* | 6.6 | 100.0*
NC(N)=NS(=O)(=O)c1ccc(NC(=S)NC(=O)/C=C/c2ccccc2)cc1 | 5.1 | -2.6 | 2.8
COc1cc(/C=C2\SC(=S)N(NS(=O)(=O)c3ccccc3)C2=O)ccc1O | 31.1 | -6.8 | 56.6
CCc1ccc2nc(N3C(=O)C(O)=C(C(=O)c4cccs4)C3c3ccco3)sc2c1 (stereo not drawn) | . | -1.0 | .
CCN1CCCc2cc(CCNC(=O)c3ccc(OC(C)C)cc3)ccc21 | . | 61.0* | .
COc1ccc(N=Nc2ccc3ccccc3c2)c(O)c1 | 7.3 | 34.3 | -14.6
COc1ccccc1NC(=S)NCCc1c[nH]c2ccccc12 | -5.7 | 45.2* | -2.1
CN(C)c1ccc(CCNS(=O)(=O)c2ccc(Cl)cc2)cc1 | . | 21.0 | .
C=CCn1c(SCC(=O)Nc2cc(Cl)ccc2OC)nc2c([nH]c3ccccc32)c1=O | . | -19.0 | .
CC1CC1C(=O)N1CCN(S(=O)(=O)c2cc(C(F)(F)F)cc(C(F)(F)F)c2)CC1 (stereo not drawn) | 96.1* | -12.8 | 86.5*
Cc1nc2c(-c3ccc(Cl)cc3)c(C)[nH]n2c(=O)c1Cc1ccccc1 | 99.6* | -5.8 | 99.7*
COc1ccc(C(CCN2CCCCC2)c2c(OC)cc(OC)c3c(-c4ccccc4)cc(=O)oc23)cc1 (stereo not drawn) | -35.8 | 10.7 | -4.4
O=S(=O)(Nc1ccc(F)c(Cl)c1)c1cccc2cccnc12 | . | -13.0 | .
O=C(Cc1ccccc1)NCCS(=O)(=O)N1CCN(c2cccc(Cl)c2)CC1 | -0.4 | -2.4 | -3.2
COc1cc(OC)c2c(-c3ccccc3)cc(=O)oc2c1C(CCN1CCCCC1)c1ccc2c(c1)OCO2 (stereo not drawn) | -4.2 | 25.1 | -9.8
CCCN1CCCc2cc(CCNS(=O)(=O)c3cc(C)ccc3OCC)ccc21 | . | 71.0* | .
Cc1cc(C(=O)Nc2ccn3nccc3c2)no1 | . | -9.0 | .

Bioassay records: PubChem, several laboratories
